Experimental findings from PubChem BioAssay (NCI) are described below.

SMILES strings stand for the structures. Where “and” joins values, the source holds several entries; their conditions need not be identical. Identical values can stand only once. This is part of a sample that, as a whole, favours compounds with a hit. Of some 83,000 tested, about 20% had one in any assay.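 Activity criterion: percent growth below 10, measured after cells in 96-well plates were exposed to a single compound concentration for 48 hours.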 Calls of active or inactive are those of the source.

The experiment has as its system CCRF-CEM leukemia. Briefly: NCI-60 one-dose screen, 48 h (100 = growth as untreated, 0 = no growth, -100 = all killed). To be noted: 10 µM unless noted.
In the case of `CCCc1cc2cc(-n3nc(CC)c4c3CC(C)(C)CC4=O)cc(NC3CCC(O)CC3)c2c(=O)[nH]1` (stereo unspecified), the growth is 21.8% (inactive). For the compound `O=C(CN1CCN(c2cc(=O)[nH]c3ccc(F)cc23)CC1)N(c1ccccc1)c1ccccc1`, the growth is 102% (inactive). For `CN1CCN(c2ccc(Nc3nc(NCCCNS(=O)(=O)c4cccc(F)c4)c4sccc4n3)cc2)CC1`, the growth was 19.2% (inactive).

In the case of `COc1ccc(C(=NNS(=O)(=O)c2ccc(C)cc2)c2ccccc2)cc1OC`, the growth is 102% (inactive).

Turning to `COc1ccc(/C=N/NC(=O)c2c(N)nn(C)c2Nc2ccccc2)cc1Oc1ccccc1`, the growth was 94.3% (inactive).

Take `C#C[C@]1(O)CC[C@H]2[C@@H]3CC=C4c5sc(NCc6ccccc6)nc5CC[C@]4(C)[C@H]3CC[C@@]21C`: the growth is 6.53% (active).

For the compound `Cc1cc(NS(=O)(=O)c2ccc(NC(=O)CSc3nc4ccccc4c(=O)n3-c3ccccc3)cc2)no1`, the growth is 96.8% (inactive). Consider `CC(C)NC(=O)c1cc(-c2ccc(NC(=O)Nc3ccc(F)c(C(F)(F)F)c3)cc2)nc2cccnc12`, for which the growth is 90.2% (inactive). For `CCOC(=O)c1cccnc1Nc1ccc(NC(=O)Nc2ccc(Cl)c(C(F)(F)F)c2)cc1`, the growth was 29.5% (inactive). To `O=C(CSc1nc2ccccc2c(=O)n1-c1ccc(S(=O)(=O)Nc2ccc(Cl)nn2)cc1)Nc1ccc(S(=O)(=O)Nc2ccc(Cl)nn2)cc1` belongs 101% (inactive). Regarding `COc1cc(-c2nc(-c3ccccc3)[nH]c2-c2ccnc(NCCCNS(=O)(=O)c3ccc(C(F)(F)F)cc3)n2)ccc1Cl`, the growth was 6.64% (active) and 21.7% (inactive).
